Hits are enriched below; roughly 3.5% of the tested compounds scored in any of these assays.
Autofluor counter = counter-screen for toxin protease inhibitors: compound fluorescence | compound autofluorescence counterscreen, microsphere flow cytometry; hits give high values | fluorescence intensity (test concentration not listed) | actives 3.1% (n = 360,000); in the data active = fluorescence intensity above about 16000; inconclusive = no clear call, values can overlap the other calls
BoNT-F LC inh = BoNT/F light chain protease inhibitors, primary screen, biochemical, flow cytometry, MLPCN library; Botulinum neurotoxin type F light chain protease (Clostridium botulinum); Multiplex microsphere protease cleavage assay; inhibition, % at 10 µM; actives 0.22% (n = 360,000); in the data active = inhibition above about 35%, passing the limit was not always enough; inconclusive = no clear call, values can overlap the other calls
BoNT-A LC inh2 = BoNT/A light chain protease inhibitors, primary screen, biochemical, flow cytometry, MLPCN library; Botulinum neurotoxin type A light chain protease (Clostridium botulinum A str. ATCC 3502); multiplex microsphere protease substrate cleavage; AID 588499, 2011; actives 0.17% (n = 360,000); inhibition, % at 10 µM
Anthrax LF inh2 = Bacillus anthracis LF protease inhibitors, primary screen, biochemical, multiplex microsphere, MLPCN library | inhibition, % at 10 µM | Lethal factor (Bacillus anthracis), P15917 | multiplex microsphere protease cleavage assay | actives 0.12% (n = 360,000) | AID 588501, 2011
Large screens that a line does not name were inactive. Cut-off read from the data, not from the text of the source, unless noted: active = inhibition above about 30%; inconclusive = no clear call, values can overlap the other calls; inactive = below that.

Cc1ccc(NC(=O)CSc2ncccn2)cc1S(=O)(=O)N1CCOCC1	none
Cc1c(Cl)cccc1NC(=S)NCc1ccccc1	none
COc1ccc(N2CCN(C(=O)CSc3ncccc3-c3nc4ccccc4[nH]3)CC2)cc1	Autofluor counter 20130
NC(=O)c1nsc(C(=O)N(Cc2ccc(F)cc2)C(C(=O)NC2CCCC2)c2ccco2)c1N (centres undefined)	none
CC(C)(C)C1COc2ccccc2N1C(=O)c1cccc(Cl)c1 (centres undefined)	none
CCOc1ccc(NS(=O)(=O)c2cc(OC)ccc2OC)cc1	none
CC1CCCN(C(=O)COC(=O)c2cc(Br)ccc2O)C1 (centres undefined)	none
Cc1ccc(O)c(C(=O)c2cnc3c(c2)CN(C)C(=O)N3)c1	Autofluor counter 21945
COc1c(OC(C)=O)ccc(/C=C/c2ccc3ccccc3n2)c1[N+](=O)[O-]	Autofluor counter 23285
CCCNC(=O)COC(=O)c1cccnc1Nc1ccccc1F	none
Cc1cc(=O)oc(C)c1C(=O)NCC1COc2ccccc2O1 (centres undefined)	Autofluor counter 20933
O=C(Nc1cccc(C(=O)N2CCOCC2)c1)C1CCCCC1	none
COc1ccccc1-c1cccc(-c2nc(C(=O)N3CCCCC3)cc3c2[C@@H](CCO)N(S(=O)C(C)(C)C)C3)c1 (some centres undefined)	none
CCOc1cc(C2C(C(=O)N3CCCCC3)=C(C)NC3=C2C(=O)CCC3)cc(Br)c1O (centres undefined)	Autofluor counter 24537
COC(=O)CSc1cc(C)nc(SC)n1	Autofluor counter 20467
COC(=O)C1C(=O)C2=C(CC1C)NC(C)=C(C(=O)OC(C)C)C2c1ccc(C)o1 (centres undefined)	Autofluor counter 23601
CC(C)NC(=O)c1ccc2c(=O)n(CC3CCCO3)c(=S)[nH]c2c1 (centres undefined)	none
CCN(CC(=O)Nc1ccc(NC(C)=O)cc1)C(=O)c1ccc(N(C)S(=O)(=O)c2ccc(C)cc2)cc1	none
O=C(Nc1ccc(N2CCOCC2)nc1)c1ccc(F)cc1	Autofluor counter 22364
Cc1nn(-c2ccccc2)c(C)c1C(=O)Nc1nnc(-c2ccco2)o1	Autofluor counter 20671
CC(C)(C)OC(=O)N(CCc1ccccc1)Cc1cccc(OCc2cccc(NC(=O)c3ccccc3)c2)c1	none
CC(C)(C)S(=O)(=O)c1cnc2c(-c3ccc(F)cc3)cnn2c1N	Autofluor counter 21191, BoNT-A LC inh2 inconclusive
CC(=O)Nc1ccc(S(=O)(=O)N2CCC(c3nc4ccc(C)cc4[nH]3)CC2)cc1	Autofluor counter 24362
CC(OC(=O)c1ccccc1CCc1ccccc1)C(N)=O (centres undefined)	BoNT-F LC inh inconclusive
Cc1ccccc1-n1sc2cc(F)ccc2c1=O	BoNT-A LC inh2 89
CCN(CC)C(c1ccc(F)cc1)c1nnnn1C1CCCCC1 (centres undefined)	Autofluor counter 21991
O=C(NCCc1ccc(Cl)cc1)c1cccc(S(=O)(=O)N2CCCC2)c1	none
CNC(=O)N(C1=NCC(C)S1)c1ccc(F)cc1F (centres undefined)	Autofluor counter 23465, BoNT-A LC inh2 inconclusive
CCn1c(SCC(=O)Nc2nccs2)nnc1-c1cc2cccc(OC)c2o1	none
COc1ccc(C(=O)N(C)CCOc2ccc(Cl)cc2)cc1S(=O)(=O)N1CCCC1	none
O=C(CN1CCCCC1)Nc1cccc(Cl)c1	none
COc1cccc(S(=O)(=O)N(C)C[C@@H]2OCc3cnnn3CCCC(=O)N([C@@H](C)CO)C[C@H]2C)c1	none
Cc1cc(C)cc(CSCC(=O)N/N=C/c2ccc(OCC(=O)NCc3ccco3)cc2)c1	Autofluor counter 21576
CCCCN1C(=O)C(CC(=O)NCCCN(C)C)CC(C(=O)N2CCCCCC2)=C1C (centres undefined)	none
C=C(C)CSc1nc2c(cc1C#N)CCC2	none
O=C(CN1C(=O)c2cccc3cccc1c23)NCc1ccc2c(c1)OCO2	Autofluor counter 23642, BoNT-A LC inh2 inconclusive
Cc1c(NC(=O)C(C)OC(=O)Cc2ccccc2)c(=O)n(-c2ccccc2)n1C (centres undefined)	Autofluor counter 24503
COc1ccccc1N1CCN(C(=O)CSc2nc3ccccc3[nH]2)CC1	none
Cc1cccc(N(CC(=O)NC2CCCC2)C(=O)CS(=O)CC(=O)Nc2ccc3c(c2)OCO3)c1 (centres undefined)	Autofluor counter 22772, BoNT-A LC inh2 inconclusive
CC(NC(=O)CNC(=O)c1cccc(Cl)c1)c1ccccc1 (centres undefined)	none
CCNC(=O)C1(C)CCN(C(=O)c2ccccc2F)C1 (centres undefined)	none
Nc1nc(N)c2[nH]c(=S)[nH]c2n1	none
CC(C)(C)CC(=O)NC(=S)Nc1ccccc1C(F)(F)F	Autofluor counter 24827
CCCCSc1nc2c(cc1C#N)CCC2	Autofluor counter 20908
COc1ccc(-c2csc(N(Cc3ccccc3)C(=O)COc3ccc(Cl)cc3)n2)cc1	none
Cc1cc(=O)oc(C)c1C(=O)NCc1ccccn1	Autofluor counter 20680
O=C(O)CCS(=O)(=O)Cc1cccc(Cl)c1	Autofluor counter 23460
COc1cccc(Oc2nnnn2-c2ccccc2)c1	none
Cc1ccc(C(=O)NCC(=O)OCC(=O)Nc2ccc(Cl)cc2C(F)(F)F)cc1C	BoNT-F LC inh 38
CCOc1ccc(Cl)cc1CSc1n[nH]c(CC)n1	Autofluor counter 22875
Cc1ccc(CC(=O)Nc2nccs2)cc1	none
O=C(Nc1ccccc1C(F)(F)F)N1CCN(C(c2ccccc2)c2ccccc2)CC1	Autofluor counter 22149, BoNT-A LC inh2 inconclusive
COC(=O)C1CCN(S(=O)(=O)c2ccc(OC)cc2)CC1	Autofluor counter 24359
Cc1ccc(NC(=O)NC2CCN(S(=O)(=O)c3ccc(F)cc3)CC2)cc1	none
N#Cc1c(NC(=O)CSc2nc3c(c(C(F)(F)F)n2)CCc2ccccc2-3)sc2c1CCCC2	Autofluor counter 22691
Clc1ccc(CNCCC2=CCCCC2)cc1	Autofluor counter 17461, BoNT-A LC inh2 inconclusive
O=C(C(=Cc1ccc(F)cc1)C(=O)c1ccccc1)c1ccccc1	none
Cc1ccc(C(C(=O)NC2CCCC2)N2CCCCC2)cc1 (centres undefined)	none
CCCCCCC1CCC(c2nc(-c3ccncc3)no2)CC1 (centres undefined)	none
CCCCC(=O)c1c(C)cc(C)[nH]c1=O	none

Screens deposited in PubChem by NMMLSC.
